The source made the active and inactive calls. Rule for the calls: active = hit-call score of the fitted dose curve at least 0.9, where 1 is the maximum; inactive = score below 0.9.
Assay: Tanguay_ZF_120hpf_ANY: Oregon State University Tanguay Lab 120 Hour Post-fertilization zebrafish Assay for Any Mortality and Malformation (AID 2284404)
Method: Tanguay_ZF_120hpf is a whole embryo, multiplexed endpoint assay using zebrafish larvae exposed for 120 hours post fertilization on a 96-well plate.Tanguay_ZF_120hpf_ANY is one of one assay component(s) measured or calculated from the Tanguay_ZF_120hpf assay. It is designed to make measurements of developmental malformations and mortality as detected with brightfield microscopy and combines scoring from 13 other assay components measuring more specific morphologies.Data from the assay component Tanguay_ZF_120hpf_ANY was analyzed into 1 assay endpoints. This assay endpoint, Tanguay_ZF_120hpf_ANY, was analyzed in the positive analysis fitting direction relative to DMSO as the negative control and baseline of activity. Using a type of morphology reporter, gain-of-signal activity can be used to understand changes in developmentals as they relate to the whole embryo. To generalize the intended target to other relatable targets, this assay endpoint is annotated to the zebrafish development intended target family, where the subfamily is embryonic morphogenesis and mortality.
Zebrafish husbandry: Tropical 5D wild-type adult zebrafish were housed in at an approximate density of 1000 per 100 gallon tank at the Sinnhuber Aquatic Research Laboratory, Oregon State University, Corvallis, OR. Each tank was kept at standard laboratory conditions of 28C on a 14-h light/10-h dark photoperiod in fish water consisting of reverse osmosis water supplemented with a commercially available salt (Instant Ocean). Spawning funnels were placed into the tanks the night prior, and embryos were collected and staged. To increase bioavailability, the chorion was enzymatically removed using pronase (63.6mg/ml, >/= 3.5U/mg, Sigma-Aldrich: P5147) at 4 hours post fertilization (hpf) using a custom automated dechorionator.Chemical exposures: Six hpf dechorionated embryos were placed 1 embryo per well in a 96-well plate prefilled with 90 ul of EM using automated embryo placement systems (AEPS). Ten microliters of each row of dilution plate 2 was added to 2 exposure plates. The final DMSO concentration used was 0.64% (vol/vol). Thirty-two embryos were also exposed to 5uM trimethyltin chloride (positive control). Plates were sealed to prevent evaporation and foil covered to reduce light exposure and kept in a 28C incubator. Embryos were statically exposed until 120 hpf. At 24 hpf, embryos were assessed for photomotor response using a custom photomotor response analysis tool (PRAT) and for developmental toxicity endpoints (MO24: mortality at 24 hpf, DP: developmental progression, SM: spontaneous movement, and NC: notochord distortion). At 120 hpf, locomotor activity was measured using Viewpoint Zebralab and assessed for 13 endpoints. Zebrafish acquisition and analysis program (ZAAP), a custom program designed to inventory, acquire, and manage zebrafish data, was used to collect developmental endpoints as either present or absent (i.e., binary responses were recorded). If mortality occurred for an embryo (at either 24 or 120 hpf), the non-mortality endpoints were not measured.

| SMILES | outcome | AC50 |
| --- | --- | --- |
| OCC(F)(F)OC(F)(F)C(F)(F)OC(F)(F)CO | inactive | – |
| O=S(=O)(F)C(F)(F)C(F)(F)C(F)(F)C(F)(F)C(F)(F)C(F)(F)C(F)(F)C(F)(F)F | inactive | – |
| COC(=O)C(F)(F)C(F)(F)OC(F)(C(F)(F)F)C(F)(F)OC(F)=C(F)F (centres undefined) | – | 22.2 µM (active) |
| NC(=O)C(F)(F)C(F)(F)F | inactive | – |
| C=CC(=O)OCC(F)(F)C(F)F | – | 23.3 µM (active) |
| O=C(O)C(F)(F)OC(F)(F)C(F)(F)OC(F)(F)C(=O)O | inactive | – |
| O=C(O)C(F)(OC(F)(F)C(F)(F)C(F)(F)F)C(F)(F)F (centres undefined) | inactive | – |
| OCC(F)(F)OC(F)(F)C(F)(F)OC(F)(F)C(F)(F)OC(F)(F)CO | – | 18 µM (active) |
| CC(O)C(F)(F)C(F)(F)F (centres undefined) | inactive | – |
| O=C(O)C=CC(F)(C(F)(F)F)C(F)(F)F | inactive | – |
| OCC(F)(F)OC(F)(F)C(F)(F)OC(F)(F)C(F)(F)OC(F)(F)F | inactive | – |
| O=C(O)C(F)(F)OC(F)(F)C(F)(F)OC(F)(F)F | inactive | – |
| O=C(O)C(F)(F)C(F)(F)C(=O)O | inactive | – |
| FC(F)(F)C(F)(C(F)(F)F)C(F)(F)C(F)(F)CC1CO1 (centres undefined) | inactive | – |

Reference: PubChem BioAssay (EPA / NIEHS)
